Here are results for one sequence from publication PMC7862700, “An all-to-all approach to the identification of sequence-specific readers for epigenetic DNA modifications on cytosine”.

What all share (assay): DAPPL (digital affinity profiling via proximity ligation, sequencing); 10 mM Tris-HCl pH 7.5, 50 mM NaCl, 1 mM DTT, 4% glycerol, room temperature, 30 min; GST-TFs on glutathione beads, 16-mer random dsDNA library, 0.1% formaldehyde crosslink after washing; high values mean tight binding
Assay [1] concerns the target T1, FEV (Homo sapiens, UniProt Q99581 1-238).
T1 sequence: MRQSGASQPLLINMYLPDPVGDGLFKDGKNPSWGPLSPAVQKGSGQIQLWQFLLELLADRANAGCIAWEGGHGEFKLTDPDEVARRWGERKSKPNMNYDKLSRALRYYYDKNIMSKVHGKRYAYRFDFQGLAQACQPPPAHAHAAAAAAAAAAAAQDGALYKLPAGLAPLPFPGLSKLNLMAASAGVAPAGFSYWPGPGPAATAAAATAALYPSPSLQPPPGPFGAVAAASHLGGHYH
As to conditions: protein: recombinant; tags: N-terminal GST; dsDNA, one strand shown. Summed up: (§1)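 Binding signal is given per hexamer as its read frequency for a factor divided by its frequency in the tag-only sample. GST-fused human transcription factors were expressed in yeast, captured on glutathione beads, barcoded with DNA and pooled with that sample, then incubated with 200 nmole of a 16-mer random double-stranded DNA library in Tris/NaCl/DTT/glycerol buffer for 30 min at room temperature. The pools were then washed, crosslinked, proximity-ligated, amplified by PCR and sequenced on an Illumina NextSeq500.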

The target of assay [2] is ETV5 (Homo sapiens, UniProt P41161 1-510). As to conditions: protein: recombinant; tags: N-terminal GST; dsDNA, one strand shown. Put shortly: as §1
The target in assay [3] is HSF1 (Homo sapiens, UniProt Q00613 1-529). As to conditions: protein: recombinant; tags: N-terminal GST; chain copies: 3; dsDNA, one strand shown. Summed up:
as §1

Assay [4] addresses T2, SPIC (Homo sapiens, UniProt Q8N5J4 1-248).
T2 sequence: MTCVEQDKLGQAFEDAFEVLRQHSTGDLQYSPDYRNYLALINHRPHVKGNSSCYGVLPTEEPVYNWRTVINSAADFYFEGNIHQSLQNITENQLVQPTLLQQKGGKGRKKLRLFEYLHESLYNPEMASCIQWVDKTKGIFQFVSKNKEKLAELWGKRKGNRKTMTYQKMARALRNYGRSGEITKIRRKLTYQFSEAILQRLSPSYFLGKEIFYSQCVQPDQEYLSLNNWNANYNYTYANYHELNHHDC
To be noted: protein: recombinant; tags: N-terminal GST; dsDNA, one strand shown. Summed up:
as §1

The target of assay [5] is ELF4 (Homo sapiens, UniProt Q99607 1-663). To be noted: protein: recombinant; tags: N-terminal GST; dsDNA, one strand shown. Summed up: as §1
In assay [6] the target is T3, ELK4 (Homo sapiens, UniProt P28324-2 1-405).
T3 sequence: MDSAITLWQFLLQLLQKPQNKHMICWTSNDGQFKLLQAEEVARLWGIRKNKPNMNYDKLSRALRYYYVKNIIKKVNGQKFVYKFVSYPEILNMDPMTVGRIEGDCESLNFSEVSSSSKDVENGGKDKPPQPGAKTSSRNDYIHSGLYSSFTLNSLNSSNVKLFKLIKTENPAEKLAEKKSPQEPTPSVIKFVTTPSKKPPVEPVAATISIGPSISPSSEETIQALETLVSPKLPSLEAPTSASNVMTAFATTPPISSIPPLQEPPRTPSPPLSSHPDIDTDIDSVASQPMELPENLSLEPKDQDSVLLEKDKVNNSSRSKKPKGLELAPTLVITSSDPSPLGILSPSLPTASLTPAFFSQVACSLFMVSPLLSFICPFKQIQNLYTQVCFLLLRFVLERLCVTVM
To be noted: protein: recombinant; tags: N-terminal GST; dsDNA, one strand shown. Put shortly:
as §1

The target of assay [7] is T4, ETV2 (Homo sapiens, UniProt O00321 1-342).
T4 sequence: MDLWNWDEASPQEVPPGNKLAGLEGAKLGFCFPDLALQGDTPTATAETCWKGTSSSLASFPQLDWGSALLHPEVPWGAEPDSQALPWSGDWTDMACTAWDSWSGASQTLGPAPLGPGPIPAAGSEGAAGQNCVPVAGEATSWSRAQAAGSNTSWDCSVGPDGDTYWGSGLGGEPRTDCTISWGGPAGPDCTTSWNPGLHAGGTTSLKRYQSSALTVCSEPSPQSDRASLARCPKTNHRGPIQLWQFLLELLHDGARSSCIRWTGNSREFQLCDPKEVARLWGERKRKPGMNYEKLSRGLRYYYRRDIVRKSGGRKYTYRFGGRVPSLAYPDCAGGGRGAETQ
As to conditions: protein: recombinant; tags: N-terminal GST; dsDNA, one strand shown. Put shortly:
as §1

Assay [8] deals with T5, ELF3 (Homo sapiens, UniProt P78545 1-371).
T5 sequence: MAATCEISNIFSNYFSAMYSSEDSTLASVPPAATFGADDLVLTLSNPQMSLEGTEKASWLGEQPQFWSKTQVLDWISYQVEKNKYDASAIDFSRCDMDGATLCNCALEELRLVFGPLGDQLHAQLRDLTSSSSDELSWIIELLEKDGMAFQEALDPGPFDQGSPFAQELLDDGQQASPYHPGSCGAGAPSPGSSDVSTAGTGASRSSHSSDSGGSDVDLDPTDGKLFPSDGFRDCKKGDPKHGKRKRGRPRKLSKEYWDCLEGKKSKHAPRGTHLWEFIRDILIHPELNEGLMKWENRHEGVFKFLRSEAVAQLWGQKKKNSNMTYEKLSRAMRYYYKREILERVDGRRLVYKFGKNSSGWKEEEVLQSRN
As to conditions: protein: recombinant; tags: N-terminal GST; dsDNA, one strand shown. Put shortly: as §1

Assay [9] concerns the target CRX (Homo sapiens, UniProt O43186 1-299). To be noted: protein: recombinant; tags: N-terminal GST; dsDNA, one strand shown. Summed up: as §1
Assay [10] addresses ETV1 (Homo sapiens, UniProt P50549 1-477). As to conditions: protein: recombinant; tags: N-terminal GST; dsDNA, one strand shown. Put shortly: as §1
The target in assay [11] is T6, ERF (Homo sapiens, UniProt P50548 1-548).
T6 sequence: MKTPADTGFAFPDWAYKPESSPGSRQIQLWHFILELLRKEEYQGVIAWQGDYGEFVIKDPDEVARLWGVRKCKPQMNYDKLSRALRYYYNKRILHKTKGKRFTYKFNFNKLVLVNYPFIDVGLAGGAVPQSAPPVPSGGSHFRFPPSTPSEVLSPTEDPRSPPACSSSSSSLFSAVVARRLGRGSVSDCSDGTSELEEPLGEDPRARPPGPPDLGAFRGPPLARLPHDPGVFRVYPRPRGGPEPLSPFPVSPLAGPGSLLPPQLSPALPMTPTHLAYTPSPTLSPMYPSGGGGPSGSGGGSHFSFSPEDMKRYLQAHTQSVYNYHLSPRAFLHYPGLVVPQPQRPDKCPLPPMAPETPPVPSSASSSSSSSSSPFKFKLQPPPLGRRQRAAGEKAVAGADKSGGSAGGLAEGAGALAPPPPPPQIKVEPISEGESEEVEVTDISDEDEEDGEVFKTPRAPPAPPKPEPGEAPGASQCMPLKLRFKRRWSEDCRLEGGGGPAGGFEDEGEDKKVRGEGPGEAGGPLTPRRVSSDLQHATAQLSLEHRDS
To be noted: protein: recombinant; tags: N-terminal GST; dsDNA, one strand shown. Summed up: as §1

For assay [12], the target named is T7, ETV3L (Homo sapiens, UniProt Q6ZN32 1-361).
T7 sequence: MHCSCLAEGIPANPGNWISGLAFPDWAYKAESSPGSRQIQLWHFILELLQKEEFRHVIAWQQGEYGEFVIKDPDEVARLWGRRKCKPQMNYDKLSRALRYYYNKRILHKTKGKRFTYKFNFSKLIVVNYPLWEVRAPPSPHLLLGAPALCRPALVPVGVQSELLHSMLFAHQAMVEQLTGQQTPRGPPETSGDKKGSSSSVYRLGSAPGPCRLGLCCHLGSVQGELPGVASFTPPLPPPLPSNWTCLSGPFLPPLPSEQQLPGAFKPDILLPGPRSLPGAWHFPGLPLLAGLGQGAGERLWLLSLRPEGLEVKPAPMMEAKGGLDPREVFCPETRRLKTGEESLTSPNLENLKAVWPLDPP
To be noted: protein: recombinant; tags: N-terminal GST; dsDNA, one strand shown. Put shortly:
as §1

Assay [13] concerns the target T8, ETS2 (Homo sapiens, UniProt P15036 1-469).
T8 sequence: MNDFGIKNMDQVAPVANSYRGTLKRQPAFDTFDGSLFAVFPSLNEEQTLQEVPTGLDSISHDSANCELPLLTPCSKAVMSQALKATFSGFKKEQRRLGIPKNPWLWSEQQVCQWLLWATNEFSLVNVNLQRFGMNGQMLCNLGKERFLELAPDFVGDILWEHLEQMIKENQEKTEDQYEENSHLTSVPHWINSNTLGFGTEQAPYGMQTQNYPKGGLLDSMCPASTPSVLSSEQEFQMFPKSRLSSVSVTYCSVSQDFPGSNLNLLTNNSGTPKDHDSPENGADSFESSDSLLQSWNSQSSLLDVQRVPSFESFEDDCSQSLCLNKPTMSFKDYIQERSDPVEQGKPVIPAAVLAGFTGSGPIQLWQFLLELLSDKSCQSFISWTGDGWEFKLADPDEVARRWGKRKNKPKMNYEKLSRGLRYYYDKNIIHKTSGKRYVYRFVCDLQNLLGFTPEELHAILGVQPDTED
As to conditions: protein: recombinant; tags: N-terminal GST; dsDNA, one strand shown. Put shortly: as §1

The target of assay [14] is T9, SPDEF (Homo sapiens, UniProt O95238 1-335).
T9 sequence: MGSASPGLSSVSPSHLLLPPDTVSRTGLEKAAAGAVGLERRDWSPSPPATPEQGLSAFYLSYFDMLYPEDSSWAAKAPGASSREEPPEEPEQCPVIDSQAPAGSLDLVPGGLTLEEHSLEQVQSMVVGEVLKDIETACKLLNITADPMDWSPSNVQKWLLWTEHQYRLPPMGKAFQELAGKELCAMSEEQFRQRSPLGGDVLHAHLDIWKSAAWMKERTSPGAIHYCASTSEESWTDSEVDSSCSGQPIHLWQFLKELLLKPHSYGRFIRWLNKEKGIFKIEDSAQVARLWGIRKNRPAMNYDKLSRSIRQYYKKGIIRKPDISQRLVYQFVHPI
To be noted: protein: recombinant; tags: N-terminal GST; dsDNA, one strand shown. Put shortly: as §1

The target of assay [15] is T10, ETV7 (Homo sapiens, UniProt Q9Y603 1-341).
T10 sequence: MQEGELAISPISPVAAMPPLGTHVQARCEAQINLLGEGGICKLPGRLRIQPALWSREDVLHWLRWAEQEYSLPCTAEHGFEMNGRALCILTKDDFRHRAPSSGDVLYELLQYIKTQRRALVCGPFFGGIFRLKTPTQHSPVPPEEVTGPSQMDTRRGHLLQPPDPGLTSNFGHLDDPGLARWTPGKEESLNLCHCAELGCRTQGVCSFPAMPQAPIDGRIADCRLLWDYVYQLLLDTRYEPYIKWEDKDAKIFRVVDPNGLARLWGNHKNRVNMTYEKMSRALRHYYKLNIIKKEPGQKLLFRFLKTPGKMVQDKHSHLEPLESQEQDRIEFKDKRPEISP
To be noted: protein: recombinant; tags: N-terminal GST; dsDNA, one strand shown. Put shortly:
as §1

The target of assay [16] is T11, ELF5 (Homo sapiens, UniProt Q9UKW6-2 1-255).
T11 sequence: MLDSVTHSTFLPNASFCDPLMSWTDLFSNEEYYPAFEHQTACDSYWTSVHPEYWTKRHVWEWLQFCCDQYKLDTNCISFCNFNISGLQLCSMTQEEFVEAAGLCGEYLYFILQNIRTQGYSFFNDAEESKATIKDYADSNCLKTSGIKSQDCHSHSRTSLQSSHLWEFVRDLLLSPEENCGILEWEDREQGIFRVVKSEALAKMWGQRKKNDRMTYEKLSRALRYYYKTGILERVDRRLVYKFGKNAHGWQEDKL
To be noted: protein: recombinant; tags: N-terminal GST; dsDNA, one strand shown. Summed up: as §1

For assay [17], the target named is T12, ETV3 (Homo sapiens, UniProt P41162-2 1-143).
T12 sequence: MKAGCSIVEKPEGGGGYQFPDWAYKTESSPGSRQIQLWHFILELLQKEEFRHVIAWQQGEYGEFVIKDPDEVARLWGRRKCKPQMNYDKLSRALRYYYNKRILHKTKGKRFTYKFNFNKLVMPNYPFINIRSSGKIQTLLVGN
To be noted: protein: recombinant; tags: N-terminal GST; dsDNA, one strand shown. Put shortly: as §1

Assay [18] concerns the target ETV6 (Homo sapiens, UniProt P41212 1-452). As to conditions: protein: recombinant; tags: N-terminal GST; dsDNA, one strand shown. Summed up:
as §1

Sequence of ETV5 (P41161 whole entry): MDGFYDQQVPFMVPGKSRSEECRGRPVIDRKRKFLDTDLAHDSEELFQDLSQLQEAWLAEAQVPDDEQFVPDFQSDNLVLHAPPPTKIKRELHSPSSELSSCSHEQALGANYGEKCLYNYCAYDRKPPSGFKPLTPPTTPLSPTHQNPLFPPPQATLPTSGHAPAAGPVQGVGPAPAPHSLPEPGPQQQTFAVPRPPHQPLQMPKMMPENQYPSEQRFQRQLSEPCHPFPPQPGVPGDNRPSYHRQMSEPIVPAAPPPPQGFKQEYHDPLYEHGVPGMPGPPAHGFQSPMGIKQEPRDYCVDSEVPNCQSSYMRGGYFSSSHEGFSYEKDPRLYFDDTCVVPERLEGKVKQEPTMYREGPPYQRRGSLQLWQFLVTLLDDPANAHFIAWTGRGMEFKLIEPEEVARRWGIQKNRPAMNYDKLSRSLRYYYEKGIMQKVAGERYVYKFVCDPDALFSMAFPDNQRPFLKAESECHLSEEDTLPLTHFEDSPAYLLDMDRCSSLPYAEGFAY
Sequence of HSF1 (Q00613 whole entry): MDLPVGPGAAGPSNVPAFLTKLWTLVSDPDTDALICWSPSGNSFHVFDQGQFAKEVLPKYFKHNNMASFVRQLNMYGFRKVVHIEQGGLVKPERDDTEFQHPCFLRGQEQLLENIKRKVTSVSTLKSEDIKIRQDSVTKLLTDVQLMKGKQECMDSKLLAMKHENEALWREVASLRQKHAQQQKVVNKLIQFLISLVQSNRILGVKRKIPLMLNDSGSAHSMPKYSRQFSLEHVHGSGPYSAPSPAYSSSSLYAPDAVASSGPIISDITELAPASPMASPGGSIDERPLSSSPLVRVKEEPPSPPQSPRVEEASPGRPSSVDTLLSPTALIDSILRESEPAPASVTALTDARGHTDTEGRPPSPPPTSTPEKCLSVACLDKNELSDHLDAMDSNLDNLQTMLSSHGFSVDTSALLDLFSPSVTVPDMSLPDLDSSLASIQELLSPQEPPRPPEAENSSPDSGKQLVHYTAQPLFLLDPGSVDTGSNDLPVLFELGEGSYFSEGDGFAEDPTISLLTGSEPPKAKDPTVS
Sequence of ETV6 (P41212 whole entry): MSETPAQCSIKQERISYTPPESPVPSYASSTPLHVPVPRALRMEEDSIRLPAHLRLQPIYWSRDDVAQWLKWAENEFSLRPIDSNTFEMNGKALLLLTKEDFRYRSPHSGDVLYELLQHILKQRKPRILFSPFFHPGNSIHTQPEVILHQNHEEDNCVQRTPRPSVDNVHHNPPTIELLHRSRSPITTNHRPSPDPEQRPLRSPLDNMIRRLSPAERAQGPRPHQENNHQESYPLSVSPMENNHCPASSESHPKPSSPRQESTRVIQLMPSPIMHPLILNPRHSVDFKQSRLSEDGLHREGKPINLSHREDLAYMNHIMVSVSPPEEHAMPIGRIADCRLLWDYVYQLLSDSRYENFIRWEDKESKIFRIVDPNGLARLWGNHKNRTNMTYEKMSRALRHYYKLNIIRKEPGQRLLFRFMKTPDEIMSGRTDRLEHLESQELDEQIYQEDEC
Sequence of ELF4 (Q99607 whole entry): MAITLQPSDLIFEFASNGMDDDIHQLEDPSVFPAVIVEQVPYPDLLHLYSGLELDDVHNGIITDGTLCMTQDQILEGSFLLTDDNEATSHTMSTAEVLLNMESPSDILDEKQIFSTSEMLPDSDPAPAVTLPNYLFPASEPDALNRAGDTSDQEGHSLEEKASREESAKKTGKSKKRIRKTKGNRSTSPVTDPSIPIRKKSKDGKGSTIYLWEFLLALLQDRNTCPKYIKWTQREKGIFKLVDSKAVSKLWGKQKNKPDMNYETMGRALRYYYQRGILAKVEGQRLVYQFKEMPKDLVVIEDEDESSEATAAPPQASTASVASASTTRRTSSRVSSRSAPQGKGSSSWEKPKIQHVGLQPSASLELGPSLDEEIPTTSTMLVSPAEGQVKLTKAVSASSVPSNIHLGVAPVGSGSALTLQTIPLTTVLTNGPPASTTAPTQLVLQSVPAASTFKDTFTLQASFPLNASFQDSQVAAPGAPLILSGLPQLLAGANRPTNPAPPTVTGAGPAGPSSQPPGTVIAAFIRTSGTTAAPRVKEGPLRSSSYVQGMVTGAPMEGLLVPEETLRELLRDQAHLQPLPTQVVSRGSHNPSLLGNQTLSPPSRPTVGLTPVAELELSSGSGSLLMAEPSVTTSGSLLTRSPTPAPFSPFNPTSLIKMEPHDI
Sequence of CRX (O43186 whole entry): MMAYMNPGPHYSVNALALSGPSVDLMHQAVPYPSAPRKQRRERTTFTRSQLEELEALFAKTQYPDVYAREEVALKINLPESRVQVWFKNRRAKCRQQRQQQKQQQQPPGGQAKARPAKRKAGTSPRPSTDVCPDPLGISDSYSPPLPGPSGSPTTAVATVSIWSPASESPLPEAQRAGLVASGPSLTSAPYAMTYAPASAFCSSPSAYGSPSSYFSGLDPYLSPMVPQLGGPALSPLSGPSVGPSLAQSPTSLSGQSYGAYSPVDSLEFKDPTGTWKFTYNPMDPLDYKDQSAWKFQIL
Sequence of ETV1 (P50549 whole entry): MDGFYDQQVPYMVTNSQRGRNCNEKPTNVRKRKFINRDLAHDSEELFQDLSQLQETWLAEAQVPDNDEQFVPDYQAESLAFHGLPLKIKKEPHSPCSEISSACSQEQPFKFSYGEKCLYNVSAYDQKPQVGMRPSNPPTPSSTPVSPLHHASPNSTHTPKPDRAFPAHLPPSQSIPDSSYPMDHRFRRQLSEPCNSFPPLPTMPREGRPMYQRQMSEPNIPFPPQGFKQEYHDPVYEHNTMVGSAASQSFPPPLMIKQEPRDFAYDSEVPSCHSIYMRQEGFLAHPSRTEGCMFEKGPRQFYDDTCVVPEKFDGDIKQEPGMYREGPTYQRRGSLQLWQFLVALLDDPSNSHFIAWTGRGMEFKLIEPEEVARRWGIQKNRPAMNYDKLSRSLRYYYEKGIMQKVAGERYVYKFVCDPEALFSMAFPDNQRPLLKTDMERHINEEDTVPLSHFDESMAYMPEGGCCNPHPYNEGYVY

On to CTAATG, for which the binding signal is 1.16 fold enrichment (6-mer frequency, TF over GST control) in assay [1]; 1.25 fold enrichment (6-mer frequency, TF over GST control) in [2]; 1.31 fold enrichment (6-mer frequency, TF over GST control) in [3]; 1.35 fold enrichment (6-mer frequency, TF over GST control) in assay [4]; 1.36 fold enrichment (6-mer frequency, TF over GST control) in assay [5]; 1.34 fold enrichment (6-mer frequency, TF over GST control) in assay [6]. Also, the binding signal was 1.12 fold enrichment (6-mer frequency, TF over GST control) in assay [7]; 1.27 fold enrichment (6-mer frequency, TF over GST control) in [8]; 1.6 fold enrichment (6-mer frequency, TF over GST control) in [9]; 1.29 fold enrichment (6-mer frequency, TF over GST control) in assay [10]; 1.2 fold enrichment (6-mer frequency, TF over GST control) in [11]; 1.17 fold enrichment (6-mer frequency, TF over GST control) in [12]. Further, the binding signal in [13] is 1.25 fold enrichment (6-mer frequency, TF over GST control); in [14], 1.11 fold enrichment (6-mer frequency, TF over GST control); in [15], 1.3 fold enrichment (6-mer frequency, TF over GST control); in assay [16], 1.23 fold enrichment (6-mer frequency, TF over GST control); in [17] it was 1.16 fold enrichment (6-mer frequency, TF over GST control); in assay [18], 1.3 fold enrichment (6-mer frequency, TF over GST control).
